Assay results: PubChem BioAssay (EPA / NIEHS)
The source made the active and inactive calls. How the source made its calls: active means hit-call score of the fitted dose curve at least 0.9, where 1 is the maximum; inactive means score below 0.9.

Assays:
[1] = BSK_hDFCGF_Proliferation: Cell Proliferation Assessment in the BioMAP Diversity Plus: hDFCGF Assay (AID 2283059); settings: primary human foreskin fibroblasts;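 further: curves fitted for both rise and fall of signal versus DMSO baseline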
Method in brief: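 Sub-confluent human foreskin fibroblast cultures receive test chemical […]. Relative cell number is quantified by sulforhodamine B staining (0.1%, after 10% TCA fixation) at 560 nm, with bidirectional fitting referenced to DMSO.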

[2] = read-out: Macrophage colony-stimulating factor (MCSF), CSF1 (gene 1435); assay: BSK_hDFCGF_MCSF: BioMAP Diversity Plus: hDFCGF Assay for Macrophage colony-stimulating factor (MCSF) Biomarker Activity (AID 2283060); settings: primary human foreskin fibroblasts; actives raise or lower the signal
Method in brief: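 M-CSF levels read by ELISA at 24 h post-dosing in human skin fibroblasts. Parallel cultures stained with SRB assessed cytotoxicity at the same time point; response fitted in both directions against the DMSO baseline.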

[3] = BSK_hDFCGF_SRB: Viability Assessment in the BioMAP Diversity Plus: hDFCGF Assay (AID 2283061); settings: primary human foreskin fibroblasts;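 further: cells exposed to compound for 24 h before the read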
Method in brief: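 Viability was read as total protein: after 10% TCA fixation, wells were stained with 0.1% sulforhodamine B and read at 560 nm. Primary human foreskin fibroblasts were dosed for 24 h, with bidirectional fitting versus DMSO.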

[4] = read-out: TIMP metallopeptidase inhibitor 1 (TIMP1), TIMP1 (gene 7076); assay: BSK_hDFCGF_TIMP1: BioMAP Diversity Plus: hDFCGF Assay for TIMP metallopeptidase inhibitor 1 (TIMP1) Biomarker Activity (AID 2283062); settings: primary human foreskin fibroblasts; actives raise or lower the signal
Method in brief: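 TIMP-1 measured by ELISA 24 h after chemical dosing of primary human skin fibroblasts, with gain or loss fitted relative to DMSO. Parallel SRB staining (560 nm) monitored overt cytotoxicity.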

[5] = read-out: Monokine induced gamma interferon (MIG), CXCL9 (gene 4283); assay: BSK_hDFCGF_MIG: BioMAP Diversity Plus: hDFCGF Assay for Monokine induced gamma interferon (MIG) Biomarker Activity (AID 2283063); settings: primary human foreskin fibroblasts; actives raise or lower the signal
Method in brief: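 Human primary foreskin fibroblasts in the hDFCGF system, exposed to test chemical for 24 h; MIG measured by ELISA. Bidirectional curve fitting against DMSO negative control as activity baseline.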

[6] = read-out: Matrix Metallopeptidase 1 (MMP1), MMP1 (gene 4312); assay: BSK_hDFCGF_MMP1: BioMAP Diversity Plus: hDFCGF Assay for Matrix Metallopeptidase 1 (MMP1) Biomarker Activity (AID 2283064); settings: primary human foreskin fibroblasts; actives raise or lower the signal
Method in brief: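 ELISA read-out of MMP1 from human foreskin fibroblasts (primary skin cells), 24 h post-dose. Gain or loss of signal was fitted bidirectionally versus DMSO negative control; cytotoxicity was checked by SRB in parallel cultures.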

[7] = read-out: Plasminogen activator inhibitor-1 (PAI1), SERPINE1 (gene 5054); assay: BSK_hDFCGF_PAI1: BioMAP Diversity Plus: hDFCGF Assay for Plasminogen activator inhibitor-1 (PAI1) Biomarker Activity (AID 2283066); settings: primary human foreskin fibroblasts; actives raise or lower the signal
Method in brief: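 ELISA readout of PAI-1 from primary human skin fibroblast cultures, 24 h after compound addition. Gain or loss of signal was fitted bidirectionally against DMSO baseline.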

[8] = read-out: Intercellular Adhesion Molecule 1 (ICAM1), ICAM1 (gene 3383); assay: BSK_KF3CT_ICAM1: BioMAP Diversity Plus: KF3CT Assay for Intercellular Adhesion Molecule 1 (ICAM1) Biomarker Activity (AID 2283067); settings: primary human keratinocytes with fibroblasts; actives raise or lower the signal
Method in brief: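 Cell-surface ICAM-1 was measured by ELISA 24 h after dosing primary human skin keratinocytes co-cultured with fibroblasts. Parallel SRB staining tracked overt cytotoxicity. Gain or loss of signal was fitted relative to DMSO.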

[9] = read-out: Interferon-gamma inducible Protein 10 (IP10), CXCL10 (gene 3627); assay: BSK_KF3CT_IP10: BioMAP Diversity Plus: KF3CT Assay for Interferon-gamma inducible Protein 10 (IP10) Biomarker Activity (AID 2283068); settings: primary human keratinocytes with fibroblasts; actives raise or lower the signal
Method in brief: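 ELISA read-out of IP-10 after 24 h chemical dosing of human skin primary co-culture (keratinocytes, foreskin fibroblasts). Gain or loss of signal relative to DMSO, bidirectional curve fit.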

[10] = BSK_KF3CT_SRB: Viability Assessment in the BioMAP Diversity Plus: KF3CT Assay (AID 2283069); settings: primary human keratinocytes with fibroblasts;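 further: total protein by sulforhodamine B staining as a cytotoxicity measure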
Method in brief: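 SRB read-out at 560 nm (0.1% stain, TCA-fixed cells) gauges overt cytotoxicity in a human skin keratinocyte–fibroblast co-culture 24 h post-dosing. Signal change was fitted bidirectionally relative to DMSO control.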

[11] = read-out: Interleukin-1 alpha (IL1a), IL1A (gene 3552); assay: BSK_KF3CT_IL1a: BioMAP Diversity Plus: KF3CT Assay for Interleukin-1 alpha (IL1a) Biomarker Activity (AID 2283070); settings: primary human keratinocytes with fibroblasts; actives raise or lower the signal
Method in brief: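 Primary skin co-culture (keratinocytes, foreskin fibroblasts), 24 h exposure; ELISA for IL-1a; bidirectional curve fit vs DMSO.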

[12] = read-out: TIMP metallopeptidase inhibitor 2 (TIMP2), TIMP2 (gene 7077); assay: BSK_KF3CT_TIMP2: BioMAP Diversity Plus: KF3CT Assay for TIMP metallopeptidase inhibitor 2 (TIMP2) Biomarker Activity (AID 2283071); settings: primary human keratinocytes with fibroblasts; actives raise or lower the signal
Method in brief: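 ELISA readout of TIMP-2 in keratinocyte plus foreskin fibroblast co-cultures (human skin primary cells), 24 h post-dose. Gain or loss of signal fitted relative to DMSO.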

[13] = read-out: C-C motif chemokine 2 (Homo sapiens) (UniProt P13500); assay: BSK_KF3CT_MCP1: BioMAP Diversity Plus: KF3CT Assay for Monocyte Chemoattractant Protein 1 (MCP1/CCL2) Biomarker Activity (AID 2283073); settings: primary human keratinocytes with fibroblasts; actives raise or lower the signal
Method in brief: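 ELISA read-out of MCP-1, 24 h post-dose, in primary human skin keratinocytes co-cultured with fibroblasts. Parallel SRB staining monitors cytotoxicity; changes fitted both directions relative to DMSO.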

[14] = read-out: Matrix Metallopeptidase 9 (MMP9), MMP9 (gene 4318); assay: BSK_KF3CT_MMP9: BioMAP Diversity Plus: KF3CT Assay for Matrix Metallopeptidase 9 (MMP9) Biomarker Activity (AID 2283074); settings: primary human keratinocytes with fibroblasts; actives raise or lower the signal;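 on AC50: MMP9 protein level quantified by ELISA in the co-culture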
Method in brief: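 ELISA read-out of MMP-9 at 24 h post-dosing in a co-culture of human skin keratinocytes and foreskin fibroblasts. Gain or loss of signal was fitted in both directions against DMSO.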

[15] = read-out: urokinase plasminogen activator (uPA), PLAU (gene 5328); assay: BSK_KF3CT_uPA: BioMAP Diversity Plus: KF3CT Assay for urokinase plasminogen activator (uPA) Biomarker Activity (AID 2283075); settings: primary human keratinocytes with fibroblasts; actives raise or lower the signal
Method in brief: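 Skin co-culture (keratinocytes + foreskin fibroblasts), human primary; 24 h post-dose; uPA by ELISA; gain/loss fit vs DMSO baseline.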

[16] = read-out: CD40, CD40 (gene 958); assay: BSK_LPS_CD40: BioMAP Diversity Plus: LPS Assay for CD40 Biomarker Activity (AID 2283076); settings: primary human HUVEC with PBMC; actives raise or lower the signal
Method in brief: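 In the LPS system of human endothelial cells with peripheral blood mononuclear cells, CD40 levels were read by ELISA 24 h post-treatment. Signal changes in either direction were fitted against the DMSO baseline, with parallel SRB protein staining.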

[17] = read-out: E-selectin (Homo sapiens) (UniProt P16581); assay: BSK_LPS_Eselectin: BioMAP Diversity Plus: LPS Assay for Eselectin Biomarker Activity (AID 2283077); settings: primary human HUVEC with PBMC; actives raise or lower the signal
Method in brief: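 E-selectin ELISA on LPS-stimulated endothelial cell/PBMC co-cultures, read 24 h post-treatment; gains and losses fitted against DMSO. Parallel SRB staining (0.1% SRB after 10% TCA fixation, 560 nm) flags overt cytotoxicity.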

[18] = read-out: Interleukin-8 (IL8), CXCL8 (gene 3576); assay: BSK_LPS_IL8: BioMAP Diversity Plus: LPS Assay for Interleukin-8 (IL8) Biomarker Activity (AID 2283078); settings: primary human HUVEC with PBMC; actives raise or lower the signal
Method in brief: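 ELISA read-out of IL-8 after 24 h chemical treatment of LPS-activated endothelial/PBMC human primary co-cultures. Changes either up or down relative to DMSO; overt cytotoxicity checked by sulforhodamine B staining in parallel wells.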

[19] = read-out: Transforming growth factor beta 1 (TGFb1), TGFB1 (gene 7040); assay: BSK_KF3CT_TGFb1: BioMAP Diversity Plus: KF3CT Assay for Transforming growth factor beta 1 (TGFb1) Biomarker Activity (AID 2283072); settings: primary human keratinocytes with fibroblasts; actives raise or lower the signal
Method in brief: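 Read-out: ELISA for TGF-b1 in keratinocyte/foreskin fibroblast human skin co-culture, 24 h after dosing; bidirectional curve fit vs DMSO baseline; gain or loss of signal scored.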

E-selectin (Homo sapiens), sequence (P16581 whole entry, looked up): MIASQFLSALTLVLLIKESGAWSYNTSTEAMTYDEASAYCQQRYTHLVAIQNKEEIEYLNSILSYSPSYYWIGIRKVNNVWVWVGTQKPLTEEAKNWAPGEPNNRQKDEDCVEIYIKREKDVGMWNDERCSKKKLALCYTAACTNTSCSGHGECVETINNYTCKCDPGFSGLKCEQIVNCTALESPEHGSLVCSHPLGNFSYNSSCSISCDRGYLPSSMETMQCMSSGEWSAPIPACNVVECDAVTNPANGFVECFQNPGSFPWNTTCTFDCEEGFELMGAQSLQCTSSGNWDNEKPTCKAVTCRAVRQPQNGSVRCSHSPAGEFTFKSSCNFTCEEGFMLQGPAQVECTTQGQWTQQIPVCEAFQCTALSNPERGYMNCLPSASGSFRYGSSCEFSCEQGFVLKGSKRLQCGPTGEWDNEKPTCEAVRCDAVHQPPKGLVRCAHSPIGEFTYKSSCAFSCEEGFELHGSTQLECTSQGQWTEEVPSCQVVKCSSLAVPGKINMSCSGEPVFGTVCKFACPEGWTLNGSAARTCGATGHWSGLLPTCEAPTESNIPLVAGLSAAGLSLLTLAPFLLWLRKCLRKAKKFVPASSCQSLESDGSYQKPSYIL

SMILES: Cc1cc(O)ccc1Cl
- outcome [1]: inactive
- outcome [2]: inactive
- outcome [3]: inactive
- outcome [4]: inactive
- outcome [5]: inactive
- outcome [6]: inactive
- outcome [7]: inactive
- outcome [8]: inactive
- outcome [9]: inactive
- outcome [10]: inactive
- outcome [11]: inactive
- outcome [12]: inactive
- outcome [13]: inactive
- outcome [14]: inactive
- outcome [15]: inactive
- outcome [16]: inactive
- outcome [17]: inactive
- outcome [18]: inactive

SMILES: CCSC(=O)N(CC)C1CCCCC1
- outcome [1]: inactive
- outcome [2]: inactive
- outcome [3]: inactive
- outcome [4]: inactive
- outcome [5]: inactive
- outcome [6]: inactive
- outcome [7]: inactive
- outcome [8]: inactive
- outcome [9]: inactive
- outcome [10]: inactive
- outcome [11]: inactive
- outcome [12]: inactive
- outcome [13]: inactive
- outcome [14]: inactive
- outcome [15]: inactive
- outcome [16]: inactive
- outcome [17]: inactive
- outcome [18]: inactive

SMILES: CCOP(=S)(OCC)SCSC(C)(C)C
- outcome [1]: inactive
- outcome [2]: inactive
- outcome [3]: inactive
- outcome [4]: inactive
- outcome [5]: inactive
- outcome [6]: inactive
- outcome [7]: inactive
- outcome [8]: inactive
- outcome [9]: inactive
- outcome [10]: inactive
- outcome [11]: inactive
- outcome [12]: inactive
- outcome [13]: inactive
- outcome [14]: inactive
- AC50 [16]: 36.2 µM (active)
- outcome [17]: inactive
- outcome [18]: inactive

SMILES: CC(c1ccc(O)cc1)(c1ccc(O)cc1)c1ccc(O)cc1
- AC50 [1]: 23.6 µM (active)
- AC50 [2]: 16.5 µM (active)
- AC50 [3]: 29.2 µM (active)
- outcome [4]: inactive
- AC50 [5]: 23.8 µM (active)
- AC50 [6]: 39.2 µM (active)
- AC50 [7]: 20.5 µM (active)
- AC50 [8]: 20 µM (active)
- AC50 [9]: 22.3 µM (active)
- AC50 [10]: 29.9 µM (active)
- outcome [11]: inactive
- AC50 [12]: 13.1 µM (active)
- AC50 [13]: 20 µM (active)
- AC50 [14]: 25.2 µM (active)
- AC50 [15]: 20 µM (active)
- AC50 [16]: 20 µM (active)
- AC50 [17]: 32.7 µM (active)
- outcome [18]: inactive

SMILES: CC1=C2C[C@H]3[C@@H](CC=C4C[C@@H](O)CC[C@@]43C)[C@@H]2CC[C@]12O[C@@H]1C[C@H](C)CN[C@H]1[C@H]2C
- outcome [1]: inactive
- outcome [2]: inactive
- outcome [3]: inactive
- outcome [4]: inactive
- outcome [5]: inactive
- outcome [6]: inactive
- outcome [7]: inactive
- outcome [8]: inactive
- outcome [9]: inactive
- outcome [10]: inactive
- outcome [11]: inactive
- outcome [12]: inactive
- outcome [19]: inactive
- outcome [13]: inactive
- outcome [14]: inactive
- outcome [16]: inactive
- outcome [17]: inactive
- outcome [18]: inactive
